Bioassay records (PubChem)
This is a sample that favours compounds with a hit; in the whole collection about 0.9% have one here.
Resorufin fluor – compound fluoresces in the resorufin spectral region; Compound fluorescence, resorufin region 547/598 nm, buffer; active compounds read high; max dye-equivalent concentration, M; 59,000 compounds, 0.04% hits; AID 588
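Dye-equivalent concentration values derive from comparing each well's 547/598 nm fluorescence against resorufin standards included on every plate. Incubation was 15 min at room temperature in 100 mM Tris, pH 8.0.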
TexasRed autofl – Texas Red region autofluorescence. Compound fluorescence, Texas Red channel, 547/618 nm; active compounds read high. AID 587. 59,000 compounds, 0.06% hits. max dye-equivalent concentration, M; in the data active = max dye-equivalent concentration above about 10 nM; inconclusive = between about 1.1 nM and that limit
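Dye-equivalent concentrations come from scaling compound signal (ex 547, em 618 nm) to six Texas Red standard concentrations run on every plate, after 15 min room-temperature incubation in pH 8.0 Tris (100 mM).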
Fluorescein autfl – compound autofluorescence in fluorescein spectral region. 59,000 compounds, 0.91% hits. Compound autofluorescence, 480/540 nm, fluorescein-equivalent; active compounds read high. max fluorescein-equivalent concentration, M. AID 593; in the data active = max fluorescein-equivalent concentration above about 10 nM; inconclusive = between about 1.1 nM and that limit
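Values reflect compound autofluorescence, normalized to fluorescein on the same plate and reported at each tested concentration. Conditions: 100 mM Tris pH 8.0, room temperature, 15 min, excitation 480 nm, emission 540 nm.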
Rhodamine autofl – compound fluoresces in the rhodamine spectral region | AID 594 | 59,000 compounds, 0.05% hits | max dye-equivalent concentration, M | Rhodamine-region fluorescence, 547/598 nm, Tris buffer; active compounds read high; in the data active = max dye-equivalent concentration above about 11 nM; inconclusive = between about 1.1 nM and that limit
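Compounds in 100 mM Tris buffer, pH 8.0, were incubated 15 min at room temperature, then read at 547 nm excitation and 598 nm emission. Fluorescence was normalized against a per-plate six-point rhodamine standard curve as dye-equivalent concentration.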
A647 fluor – A647 region autofluorescence; Compound fluorescence, A647 channel (570/671 nm), Tris buffer; max dye-equivalent concentration, M; 59,000 tested, under 10 active;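 note: values scaled relative to a standard on each plate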
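Tris 100 mM pH 8.0; cpd + A647 stds pin-transferred; 15 min RT; CCD imager, ex 570/em 671. Output = A647-equivalent conc. per cpd conc.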
A488 autofl – compound fluoresces in the A488 spectral region. compound autofluorescence, A488 spectral region, dye equivalency; Compound Type: qHTS ECL - MLSMR. max dye equivalency, M. 59,000 compounds, 0.1% hits
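Spectroscopic profiling in the A488 region: compounds in pH 8.0 Tris (100 mM), 15 min RT, CCD imaging with 480 nm excitation and 540 nm emission; responses normalized against A488 dye standards.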
* hit, by the source's call; i = inactive; ? = inconclusive; ! = not active in a repeat. Unless noted, the rule behind the calls is not given here.

SMILES	Resorufin fluor	TexasRed autofl	Fluorescein autfl	Rhodamine autofl	A647 fluor	A488 autofl
COc1ccc(C2C=C(c3ccc(Cl)cc3)Nc3nc(NC(C)=O)nn32)cc1 (stereo not given)	i	i	2.78e-08M*	i	3.5e-09	i
Cc1nc(N)nc2ccccc12	i	i	?	i	1.43e-08	i
CCN(CC)c1ccc2c(c1)OC(N)=C(C#N)C2c1cccnc1 (stereo not given)	i	i	4.82e-08M*	i	1.33e-08	?
COc1cccc(Nc2ncc3nc(-c4ccc(Cl)cc4)c(=O)n(C[C@H]4CCCO4)c3n2)c1	i	i	i	i	1e-09	i
Cc1cccc(C)c1NC(=O)CN1CCN(CCCC(c2ccc(F)cc2)c2ccc(F)cc2)CC1	i	i	1.01e-08M*	i	4.4e-09	i
O=c1c(-c2ccccc2)nc2cnc(N3CCOCC3)nc2n1Cc1ccc(F)cc1	i	i	?	i	3.68e-08	i
CCCC(=O)Nc1ccc(NC(=O)c2ccccc2Cl)nc1	i	i	1.1e-08M*	i	1e-09	i
CN(C)c1ncnc2ccc(-c3cccnc3)cc12	i	i	i	i	1e-09	i
O=C1c2ccccc2-c2n[nH]c3cccc1c23	i	i	4.73e-08M*	i	8.6e-09	?
N#C[C@@H]1[C@@H]2C(=O)N(c3ccc4c(c3)OCCO4)C(=O)[C@@H]2C2c3ccccc3C=CN21 (stereo not given in full)	?	?	1.33e-08M*	?	3.92e-08	i
Cc1cc(=O)[nH]c(SCCOc2ccc3c(c2)CCC3)n1	i	i	i	i	1e-09	i
COCCNc1nc(-c2ccc(N(C)C)cc2)nc2ccccc12	i	i	i	i	1e-09	i
COCCn1c(=O)c(-c2cccc(C#N)c2)nc2cnc(Nc3ccccc3)nc21	i	i	?	i	1.88e-08	i
O=c1c(CCc2ccccc2)nc2cnc(N3CCNCC3)nc2n1Cc1ccc(F)cc1	i	i	?	i	3.24e-08	i
COc1ccc(CCn2c(=N)c(C#N)cc3c(=O)n4ccccc4nc32)cc1	i	i	1.01e-08M*	i	2.7e-09	i
CCc1c(C)c(C#N)c2nc3ccccc3n2c1-n1nc(C)cc1C	i	i	?	i	5.94e-08	i
CC(=O)c1ccc(N2C(=O)C3C(C2=O)C(C(=O)c2ccc(Cl)cc2)N2CCCC32)cc1 (stereo not given)	i	i	1.32e-07M*	i	1e-09	?
NC(=O)N1c2ccccc2C=Cc2ccccc21	i	i	?	i	3.83e-08	i
CC(c1ccccc1)C1C(C#N)=C(N)SC(N)=C1C#N (stereo not given)	i	i	i	i	1e-09	i
Cc1c(C2Nc3ccccc3NC3=C2C(=O)CC(C)(C)C3)cnn1C (stereo not given)	i	i	1.11e-08M*!	i	6.8e-09	i
O=C(NCc1ccc(F)cc1)C1CCN(C(=O)NCc2ccccc2)CC1	i	i	1.03e-08M*	i	1e-09	i
O=S(=O)(CCn1cccc1)CCn1cccc1	i	i	1.01e-08M*	i	1e-09	i
O=c1c(-c2ccc(Cl)cc2)nc2cnc(N3CCNCC3)nc2n1Cc1cccs1	i	i	?	i	3.32e-08	i
CCCN1CCCc2cc(CN)ccc21	i	i	3.28e-08M*	i	1e-09	?
Cn1nc(-c2ccccc2)c2nc3ccccc3nc21	i	i	4.53e-07M*	i	3.58e-08	2.73e-08M*
SMILES	Resorufin fluor	TexasRed autofl	Fluorescein autfl	Rhodamine autofl	A647 fluor	A488 autofl
CN(C)C=Nc1nonc1-c1ncn[nH]1	i	i	i	i	2.71e-08	i
CN(C)c1ncc2nc(-c3cc(F)cc(F)c3)c(=O)n(Cc3cccs3)c2n1	i	?	?	i	2.07e-08	i
CCn1nc(-c2ccccc2)c2nc3ccccc3nc21	i	i	2.42e-07M*	i	1e-09	1.2e-08M*
COCCn1c(=O)c(C)nc2cnc(Nc3cccc(OC)c3)nc21	i	i	i	i	1e-09	i
CC1=CC(C#N)(C#N)C(C#N)(C#N)C(c2ccccc2)N1 (stereo not given)	2.03e-08M*	3.35e-08M*	9.24e-08M*	2.76e-08M*	1.7e-09	?
O=C(O)c1ccc2c3c(ncnc13)-c1ccccc1C2=O	i	?	1.35e-08M*	i	5.9e-09	i
Cc1ccc(C2C(C#N)=C(N)SC(N)=C2C#N)cc1	i	i	2.32e-08M*	i	4.6e-08	i
N#Cc1c(N)sc2c1CCCCCC2	i	i	i	i	1e-09	i
O=C(c1cc(Br)ccc1O)c1cc(Br)ccc1O	i	i	i	i	2.76e-08	i
COc1cccc2c1C(=O)c1c(O)c3c(c(O)c1C2=O)C[C@@](O)(C(C)=O)C[C@@H]3O[C@H]1C[C@H](N)[C@H](O)[C@H](C)O1	5.95e-08M*	6.51e-08M*	2.21e-07M*	6.36e-08M*	3.3e-09	?
N#CC(C(=O)NC1CC1)c1nc2ccccc2nc1N1CCN(C/C=C/c2ccccc2)CC1 (stereo not given)	i	i	1.29e-07M*	i	1e-09	?
COc1cccc(Cn2c(=O)c(-c3cccc(C#N)c3)nc3cnc(Nc4ccccc4)nc32)c1	i	i	1.28e-08M*	i	3.07e-08	i
CCCCCCNC(=O)C(C#N)c1nc2ccccc2nc1N1CCOCC1 (stereo not given)	i	i	4.12e-07M*	i	1.5e-09	3.02e-08M*
Oc1cccc2ccc(SSc3ccc4cccc(O)c4n3)nc12	i	i	?	i	3.65e-08	i
Cn1cccc1C(=O)N1CCC[C@@]2(CCN(C(c3ccccc3)c3ccccc3)C2)C1	i	i	i	i	1e-09	i
C=C[C@@H]1CN2CC[C@@H]1C[C@H]2[C@H](O)c1ccnc2ccc(OC)cc12	i	i	i	i	7e-09	i
O=S(=O)(NCCNC/C=C\c1ccc(Br)cc1)c1cccc2cnccc12	i	i	?	i	6.56e-08	i
Nc1cc(C(=O)O)[nH]c(=O)n1	i	i	1.07e-08M*	i	6.4e-09	i
